MCF10A rereplic = induces DNA re-replication in MCF 10a normal breast cells; MCF 10A DNA re-replication, Hoechst nuclear intensity, 48 h; 350,000 tested, 2.9% active; Potency, µM (top dose mostly 46.1 µM), usual class: activators; further: nearly all actives have a fitted effect of over 50% in size
uPA surface inh = blocks generation of uPA at the cell surface. cell surface uPA generation assay, qHTS. Potency, µM (series often up to 38.3 µM), actives largely listed as inhibitors. 330,000 tested, 0.31% active. AID 540303; active means well fitted inhibition curve with a large enough effect; inconclusive means small, poorly fitted or top-dose-only effect; inactive means no such curve, though single readings can be large or run the other way; tested in mouse RAW 264.7 cells; further: nearly all actives have a fitted effect of over 55% in size
Giardia killer = Giardia lamblia killing. 340,000 tested, 0.15% active. activity change, % at 7.66 µM, hits read low. AID 540267. Giardia lamblia trophozoite viability; in the data active means activity change below about -80%; inconclusive means between about -30% and that limit;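 further: parasites exposed to compound for two days anaerobically before the ATP read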
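Killing of trophozoites was scored by loss of ATP luminescence after a 48 hrs anaerobic exposure to compounds at 37 deg C, using 100 cells per well.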
SW480 rerep = DNA re-replication induction in SW480 cells | SW480 DNA re-replication, Hoechst DNA content imaging, 48 h | 340,000 tested, 1.8% active | Potency, µM (doses to about 46.1 µM), actives largely listed as activators; further: nearly all actives have a fitted effect of over 55% in size
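Per well, 250 cells were exposed to pinned compound for 48 hr. Nuclear DNA was visualised with Hoechst (40 min, 37 C) and total object intensity recorded by fluorescence scanning.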
Hits are given with their value. Rows were chosen to be rich in hits. Some 4.3% of all compounds tested hit in one or more screens of this group. Unless noted, the call rests on the fitted dose curve; in most records, active means well fitted activation curve with a large enough effect; inconclusive means small, poorly fitted or top-dose-only effect; inactive means no such curve, though single readings can be large or run the other way.

Screening Cc1cc(O)c(Oc2cc(C)cc(O)c2O)c(O)c1 returned MCF10A rereplic inactive, uPA surface inh inconclusive, Giardia killer inactive and SW480 rerep 18.4µM.
For Cc1ccc(NC(=O)CN(C)C(=O)c2cc(-c3ccccc3)nn2-c2ccccc2)cc1 the results were MCF10A rereplic inconclusive, uPA surface inh inactive, Giardia killer inactive and SW480 rerep inactive.
For O=C1N(c2ccccc2C(F)(F)F)O[C@]1(c1ccccc1)C1CCCC1 the results were MCF10A rereplic 18µM, uPA surface inh inactive, Giardia killer inactive and SW480 rerep inconclusive.
`CCN(CC)CCOC(=O)c1ccc(N/C=C(/C#N)c2nc(-c3ccc(OC)c(OC)c3)cs2)cc1` gave MCF10A rereplic 18µM, uPA surface inh inactive, Giardia killer inconclusive and SW480 rerep 23µM.
Screening CN(C)c1ccc(/C=N/N(CCC(=O)NC(C)(C)C)C2=NS(=O)(=O)c3ccccc32)cc1 returned MCF10A rereplic 18µM, uPA surface inh inactive, Giardia killer inactive and SW480 rerep 18µM.
`NNC(=O)CCn1c2ccccc2c2ccccc21` gave MCF10A rereplic 11.6µM, uPA surface inh inactive, Giardia killer inactive and SW480 rerep inactive.
COC(=O)c1c(NC(NC(C)=O)C(Cl)(Cl)Cl)sc2c1CCCC2 (configuration not stated) was read as MCF10A rereplic inconclusive, uPA surface inh inactive, Giardia killer inactive and SW480 rerep inactive.
`COCCN(CC(=O)Nc1ccccc1C(F)(F)F)C(=O)/C=C/c1cc(Cl)c2c(c1)OCCO2` gave MCF10A rereplic inactive, uPA surface inh inactive, Giardia killer inactive and SW480 rerep inactive.
Screening COCc1cc(C)nc(SCC(=O)Nc2cccc(C)c2C)c1C#N returned MCF10A rereplic inactive, uPA surface inh inactive, Giardia killer inactive and SW480 rerep inactive.
O=S(=O)(c1ccccc1F)N1CCN(c2nc(-c3cccnc3)nc3ccccc23)CC1 was read as MCF10A rereplic inactive, uPA surface inh inactive, Giardia killer inactive and SW480 rerep inactive.
`O=C(Cc1ccc(NC(=O)C2CCCN(C(=O)c3ccccc3)C2)cc1)Nc1ccc(C(=O)N2CCOCC2)cc1` (configuration not stated) gave MCF10A rereplic inactive, uPA surface inh inactive, Giardia killer inactive and SW480 rerep inconclusive.
`COc1ccccc1CCNS(=O)(=O)c1cc2c3c(c1)CCN3C(=O)CC2` gave MCF10A rereplic inactive, uPA surface inh inactive, Giardia killer inactive and SW480 rerep 1.5µM.
Screening Clc1ccc(Nc2nc(NCCN3CCOCC3)nc(N3CCOCC3)n2)cc1 returned MCF10A rereplic inconclusive, uPA surface inh inactive, Giardia killer inactive and SW480 rerep 9.2µM.
Screening Cc1nc(NC(=O)CC(C)C)sc1-c1csc(Nc2ccc(Cl)cc2Cl)n1 returned MCF10A rereplic inactive, uPA surface inh inactive, Giardia killer inactive and SW480 rerep inactive.
`COc1ccc2nc(C)cc(SCC(=O)N/N=C/c3ccccc3)c2c1` gave MCF10A rereplic inactive, uPA surface inh inactive, Giardia killer inconclusive and SW480 rerep inactive.
COc1ccc(C2C(C(C)=O)=C(O)C(=O)N2c2nccs2)c(OC)c1 (configuration not stated) was read as MCF10A rereplic inactive, uPA surface inh inactive, Giardia killer inactive and SW480 rerep 21µM.
`Cc1noc(C)c1NC(=O)Nc1cccc2c1O[C@@H](CN(C)Cc1ccc3c(c1)OCO3)[C@@H](C)CN([C@H](C)CO)C2=O` gave MCF10A rereplic inactive, uPA surface inh inactive, Giardia killer inconclusive and SW480 rerep inactive.
Screening COc1ccc(C2C3=C(CCCC3=O)N(CC(=O)O)C3=C2C(=O)CCC3)cc1Cl returned MCF10A rereplic 21µM, uPA surface inh inactive, Giardia killer inactive and SW480 rerep inconclusive.
Cc1ccc(NC(=O)CN(C)C(=O)C2CCC2)cc1 was read as MCF10A rereplic inactive, uPA surface inh inactive, Giardia killer inactive and SW480 rerep inactive.
`COc1ccc(/C=C/C(=O)c2cc(Cl)cc(Cl)c2O)c(OC)c1` gave MCF10A rereplic inactive, uPA surface inh inactive, Giardia killer inactive and SW480 rerep inactive.
Cc1cccc(/C=N/NC(=O)Cc2cccs2)c1 was read as MCF10A rereplic inactive, uPA surface inh inactive, Giardia killer inactive and SW480 rerep inactive.
`COc1cc2c(cc1OC)C(=O)N1[C@H]3c4cc(C)ccc4OC[C@@H]3[C@H](c3ccccc3)[C@]1(C)C(=O)N2` gave MCF10A rereplic 14.6µM, uPA surface inh inconclusive, Giardia killer inactive and SW480 rerep 13µM.
`O=C(C1COc2ccccc2O1)N1CCN(c2ccc([N+](=O)[O-])cc2)CC1` (configuration not stated) gave MCF10A rereplic inactive, uPA surface inh inactive, Giardia killer inactive and SW480 rerep inactive.
Cc1cc(C)cc(NC(=O)N2CCC(C(=O)c3ccc(F)cc3)CC2)c1 was read as MCF10A rereplic inactive, uPA surface inh inactive, Giardia killer inactive and SW480 rerep inactive.
`O=C(c1cc([N+](=O)[O-])ccc1Cl)N1CCN(c2ccccn2)CC1` gave MCF10A rereplic inactive, uPA surface inh inactive, Giardia killer inactive and SW480 rerep inconclusive.
`Cc1ccc(/C=N/NC(=O)c2cc(C3CC3)nc3ccccc23)o1` gave MCF10A rereplic 5.8µM, uPA surface inh inactive, Giardia killer inactive and SW480 rerep 21µM.
C=C1C(=O)OC2C1CCC(C)=C1C(=O)C3OC3(C)C12 (configuration not stated) was read as MCF10A rereplic inconclusive, uPA surface inh inconclusive, Giardia killer inactive and SW480 rerep inconclusive.
Screening CC(=O)c1ccc2c(c1)CC1(C2)Cc2cc3c(cc2C1)C(=O)CC3 (configuration not stated) returned MCF10A rereplic 4.11µM, uPA surface inh inactive, Giardia killer inactive and SW480 rerep 7.31µM.
For O=C(N/N=C/c1ccncc1)c1cc(C2CC2)nc2ccccc12 the results were MCF10A rereplic inactive, uPA surface inh inactive, Giardia killer inactive and SW480 rerep inactive.
Screening C[C@]12CCC(=O)C=C1CCC1C2C(=O)C[C@]2(C)C1CC[C@]2(O)C(=O)CO (some centres not stated) returned MCF10A rereplic inactive and SW480 rerep inactive.
For O=C1OCCN1C(=O)[C@H]1[C@H](c2ccccc2)C(c2cccc(Cl)c2)=NN1c1ccccc1 the results were MCF10A rereplic inconclusive, uPA surface inh inactive, Giardia killer inactive and SW480 rerep 18µM.
For O=C(NNC(=O)c1cccc(Br)c1)C(=O)N1CCCCC1 the results were MCF10A rereplic inactive, uPA surface inh inactive, Giardia killer inactive and SW480 rerep inactive.
For CCCCC(=O)NNC(=S)NCc1ccccc1 the results were MCF10A rereplic inactive, uPA surface inh inactive, Giardia killer inactive and SW480 rerep inactive.
`COCCCN1C(=O)c2[nH]nc(-c3ccccc3O)c2C1c1cccc(Cl)c1` (configuration not stated) gave MCF10A rereplic 15µM, uPA surface inh inactive, Giardia killer inactive and SW480 rerep 16µM.

Screening results (PubChem BioAssay)
